Drawing on PubChem BioAssay (NCI), this text covers growth inhibition for nine molecules.

Compounds without any hit were thinned out: in the full panel of roughly 79,000, 15% have a hit. A number with no mark means an inactive call. Activity calls are given as the source filed them. No stated cut-off is given here; in the data, active means growth inhibition above about 70%; inactive means the rest.

The nature of assay [1]: NCI Yeast Anticancer Drug Screen. Data for the rad50 strain (AID 155).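 Further: 0% = growth of vehicle-only cultures of the same strain.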 The conditions noted are these: S. cerevisiae rad50 strain growth inhibition, active compounds read high. The method in brief:
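Growth of the mutant yeast was measured after compound exposure and referenced to vehicle-treated cultures.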

A short description of assay [2]: NCI Yeast Anticancer Drug Screen. Data for the mec2-1 strain (AID 157). The conditions noted are these: S. cerevisiae mec2-1 strain, active compounds read high. The method in brief:
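Growth inhibition is read against vehicle-treated controls after compound exposure of the mec2-1 yeast strain, which is defective in DNA damage repair or cell cycle control.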

The nature of assay [3]: NCI Yeast Anticancer Drug Screen. Data for the sgs1 mgt1 strain (AID 161).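 Further: 0% = growth of cultures given vehicle only.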 Particulars: S. cerevisiae sgs1 mgt1 strain, active compounds read high. The method in brief: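 This yeast growth screen uses a strain with defined DNA-repair lesions; compound-treated growth is compared with vehicle-treated growth.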
The nature of assay [4]: NCI Yeast Anticancer Drug Screen. Data for the cln2 rad14 strain (AID 165).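 Further: 0% = growth equal to vehicle treated cultures.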 The conditions noted are these: S. cerevisiae cln2 rad14 strain, active compounds read high. The method in brief: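 Growth inhibition, relative to vehicle-treated controls, is the read-out. The test organism is a yeast strain with defined genetic alterations, cln2 rad14.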
The nature of assay [5]: NCI Yeast Anticancer Drug Screen. Data for the bub3 strain (AID 167). The conditions noted are these: S. cerevisiae bub3 mutant strain, active compounds read high. The method in brief:
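Whole-cell yeast assay. The mutant strain was incubated with compounds, and growth inhibition was determined by comparison with vehicle-treated cells.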

Assay [6] is described as follows: NCI Yeast Anticancer Drug Screen. Data for the mlh1 rad18 strain (AID 175). The conditions noted are these: S. cerevisiae mlh1 rad18 strain growth inhibition, active compounds read high. The method in brief: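 Cells of a genetically altered yeast strain, deficient in DNA damage repair, were treated with compound. Their growth was then compared with that of vehicle-treated cultures to give inhibition.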

Setting [7] is: at 5.0 µM (retest, dose inferred, filed as 0.5).
[8] abbreviates: at 50.0 µM (retest, dose inferred, filed as 5.0).

Consider `CCC[CH2][Sn]([Cl])([CH2]CCC)[S]/C(C#N)=N/N=C/c1ccc(N(C)C)cc1`, for which the growth inhibition in assay [1] (setting [7]) was 97% (active); in assay [1] (setting [8]), 98% (active); in assay [1] (at 50.0 µM) it was 98.2% (active); in assay [2] (setting [7]), 97% (active); in assay [2] (setting [8]), 98% (active); in assay [2] (at 50.0 µM), 98.8% (active). In addition, the growth inhibition is 97% (active) in assay [3] (setting [7]); 98% (active) in assay [3] (setting [8]); 98.8% (active) in assay [3] (at 50.0 µM); 99% (active) in assay [4] (setting [7]); 98% (active) in assay [4] (setting [8]); 97.9% (active) in assay [4] (at 50.0 µM). For the same molecule, the growth inhibition in assay [5] (setting [7]) was 97% (active); in assay [5] (setting [8]) it was 98% (active); in assay [5] (at 50.0 µM) it was 98.8% (active); in assay [6] (setting [7]), 98% (active); in assay [6] (setting [8]), 97% (active); in assay [6] (at 50.0 µM), 98.7% (active).
On to `COc1ccc(/C=C/C(=N/NC(=O)c2ccccc2)C(C)CN(C)C)cc1` (configuration not stated), for which the growth inhibition in assay [1] (setting [7]) is -3%; in assay [1] (setting [8]), 4%; in assay [1] (at 50.0 µM), 6.15%; in assay [2] (setting [7]), 1%; in assay [2] (setting [8]), 4%; in assay [2] (at 50.0 µM), 16.3%. In addition, the growth inhibition was 3% in assay [3] (setting [7]); 2% in assay [3] (setting [8]); 6.9% in assay [3] (at 50.0 µM); 1% in assay [4] (setting [7]); -2% in assay [4] (setting [8]); 49.2% in assay [4] (at 50.0 µM). Also, the growth inhibition in assay [5] (setting [7]) is -5%; in assay [5] (setting [8]), -7%; in assay [5] (at 50.0 µM) it was -8.2%; in assay [6] (setting [7]), -1%; in assay [6] (setting [8]), -64%; in assay [6] (at 50.0 µM) it was 7.45%.
On to `NC(=O)C(=CNc1nc(-c2ccc(Br)cc2)cs1)C(N)=O`, for which the growth inhibition in assay [1] (setting [7]) was -5%; in assay [1] (setting [8]) it was 92% (active); in assay [1] (at 50.0 µM), 99.5% (active); in assay [2] (setting [7]), -11%; in assay [2] (setting [8]), 98% (active); in assay [2] (at 50.0 µM), 99.5% (active). The growth inhibition in assay [3] (setting [7]) is -3%; in assay [3] (setting [8]), 92% (active); in assay [3] (at 50.0 µM) it was 99.5% (active); in assay [4] (setting [7]), -34%; in assay [4] (setting [8]), 94% (active); in assay [4] (at 50.0 µM), 98.9% (active). For the same molecule, the growth inhibition is -11% in assay [5] (setting [7]); 99% (active) in assay [5] (setting [8]); 99.5% (active) in assay [5] (at 50.0 µM); -6% in assay [6] (setting [7]); 98% (active) in assay [6] (setting [8]); 99.3% (active) in assay [6] (at 50.0 µM).
On to `N#CC1=C(N)OC(c2ccccc2)=C(C#N)C1c1ccccc1[N+](=O)[O-]` (configuration not stated), for which the growth inhibition in assay [1] (setting [7]) was 5%; in assay [1] (setting [8]), 5%; in assay [1] (at 50.0 µM) it was -8.2%; in assay [2] (setting [7]), 9%; in assay [2] (setting [8]), 8%; in assay [2] (at 50.0 µM), 38.1%. In addition, the growth inhibition in assay [3] (setting [7]) was 12%; in assay [3] (setting [8]), -8%; in assay [3] (at 50.0 µM), 22.7%; in assay [4] (setting [7]) it was 11%; in assay [4] (setting [8]), 5%; in assay [4] (at 50.0 µM), 72.5% (active). Further, the growth inhibition in assay [5] (setting [7]) was -1%; in assay [5] (setting [8]), -4%; in assay [5] (at 50.0 µM), 39.1%; in assay [6] (setting [7]) it was 2%; in assay [6] (setting [8]) it was 7%; in assay [6] (at 50.0 µM), 23.3%.
On to `O=C1Nc2ccccc2C(=O)C1(Cc1ccccc1)C(=O)c1ccccc1` (configuration not stated), for which the growth inhibition in assay [1] (setting [7]) is 14%; in assay [1] (setting [8]) it was 26%; in assay [1] (at 50.0 µM), 97% (active); in assay [2] (setting [7]) it was -1%; in assay [2] (setting [8]), -9%; in assay [2] (at 50.0 µM), 97.2% (active). The growth inhibition was 11% in assay [3] (setting [7]); 25% in assay [3] (setting [8]); 97.5% (active) in assay [3] (at 50.0 µM); -1% in assay [4] (setting [7]); 10% in assay [4] (setting [8]); 97.5% (active) in assay [4] (at 50.0 µM). The growth inhibition in assay [5] (setting [7]) is 11%; in assay [5] (setting [8]), 12%; in assay [5] (at 50.0 µM) it was 97.5% (active); in assay [6] (setting [7]), 4%; in assay [6] (setting [8]) it was 33%; in assay [6] (at 50.0 µM), 97.4% (active).
For `COc1ccc(C)c2nc3ccccc3nc12`, the growth inhibition in assay [1] (setting [7]) is -119%; in assay [1] (setting [8]), 86% (active); in assay [1] (at 50.0 µM) it was 97% (active); in assay [2] (setting [7]) it was -42%; in assay [2] (setting [8]) it was 24%; in assay [2] (at 50.0 µM), 74.5% (active). Moreover, the growth inhibition was -64% in assay [3] (setting [7]); 51% in assay [3] (setting [8]); 38.7% in assay [3] (at 50.0 µM); -49% in assay [4] (setting [7]); 37% in assay [4] (setting [8]); 56.2% in assay [4] (at 50.0 µM). Moreover, the growth inhibition in assay [5] (setting [7]) is -58%; in assay [5] (setting [8]), 31%; in assay [5] (at 50.0 µM), 91.9% (active); in assay [6] (setting [7]) it was -110%; in assay [6] (setting [8]) it was 67%; in assay [6] (at 50.0 µM), 87.7% (active).
For `C[n+]1c(/C=C/c2cccc([N+](=O)[O-])c2)sc2ccccc21`, the growth inhibition in assay [1] (setting [7]) was 10%; in assay [1] (setting [8]), 97% (active); in assay [1] (at 50.0 µM), 97.6% (active); in assay [2] (setting [7]) it was 15%; in assay [2] (setting [8]), 99% (active); in assay [2] (at 50.0 µM), 96.2% (active). Besides, the growth inhibition in assay [3] (setting [7]) is -1%; in assay [3] (setting [8]), 98% (active); in assay [3] (at 50.0 µM), 97.9% (active); in assay [4] (setting [7]), 14%; in assay [4] (setting [8]), 97% (active); in assay [4] (at 50.0 µM), 98.8% (active). The growth inhibition in assay [5] (setting [7]) is 7%; in assay [5] (setting [8]), 97% (active); in assay [5] (at 50.0 µM) it was 96% (active); in assay [6] (setting [7]), 13%; in assay [6] (setting [8]) it was 98% (active); in assay [6] (at 50.0 µM), 99.2% (active).
`O=C(O)CSCc1cc2c3ccccc3sc2c2ccccc12`: the growth inhibition is 49% in assay [1] (setting [7]); 99% (active) in assay [1] (setting [8]); 97.9% (active) in assay [1] (at 50.0 µM); 29% in assay [2] (setting [7]); 99% (active) in assay [2] (setting [8]); 97.2% (active) in assay [2] (at 50.0 µM). The growth inhibition in assay [3] (setting [7]) was 30%; in assay [3] (setting [8]), 98% (active); in assay [3] (at 50.0 µM), 93.2% (active); in assay [4] (setting [7]) it was 52%; in assay [4] (setting [8]), 99% (active); in assay [4] (at 50.0 µM) it was 97.7% (active). Moreover, the growth inhibition in assay [5] (setting [7]) is 31%; in assay [5] (setting [8]) it was 99% (active); in assay [5] (at 50.0 µM) it was 96.8% (active); in assay [6] (setting [7]), 35%; in assay [6] (setting [8]) it was 99% (active); in assay [6] (at 50.0 µM), 98.5% (active).
Regarding `COc1cc2c(c(O)c1OC)-c1c(cc(OC)c(OC)c1OC)CC(C)C(C)C2` (configuration not stated), the growth inhibition in assay [1] (setting [7]) was -23%; in assay [1] (setting [8]), 27%; in assay [1] (at 50.0 µM), 66.9%; in assay [2] (setting [7]), -23%; in assay [2] (setting [8]) it was 11%; in assay [2] (at 50.0 µM), 46.7%. For the same molecule, the growth inhibition was -15% in assay [3] (setting [7]); 63% in assay [3] (setting [8]); 74.7% (active) in assay [3] (at 50.0 µM); -10% in assay [4] (setting [7]); 61% in assay [4] (setting [8]); 51.5% in assay [4] (at 50.0 µM). Further, the growth inhibition is 9% in assay [5] (setting [7]); 53% in assay [5] (setting [8]); 60% in assay [5] (at 50.0 µM); 6% in assay [6] (setting [7]); 59% in assay [6] (setting [8]); 18.7% in assay [6] (at 50.0 µM).
